The panel holds about 83,000 compounds, 20% with a hit somewhere; the sample as a whole holds those more often.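 The test compound was applied at a single concentration to cells in 96-well plates for 48 hours, and percent growth was recorded.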 Values without a mark were called inactive. The source made the active and inactive calls.
system: M14 melanoma; assay: NCI-60 one-dose screen, 48 h (100 = growth as untreated, 0 = no growth, -100 = all killed); conditions: 10 µM unless noted
Experimental: Growth inhibition of the M14 human tumor cell line is measured as a screen for anti-cancer activity. Cells are grown in 96 well plates and exposed to the test compound for 48 hours. Compounds are tested at a single concentration, which is 10^-5 M for most compounds. The reported endpoint is percent growth (GI% or GIPRCNT), where numbers from 0 - 100% represent growth inhibition, and numbers from -100% - 0 represent cell death. For example, a value of 40 represents 60% growth inhibition. A value of 0 means no net growth occurred over the course of the experiment. A value of -40 indicates 40% of cells at the beginning of the experiment died by the end of the experiment. A value of -100 means all cells are dead at the end of the experiment.
NCI-60 Human Tumor Cell Lines Screen was performed using the standard one-dose NCI protocol, which is described in more detail at https://dtp.cancer.gov/discovery_development/nci-60/default.htm.
Compounds with GIPRCNT values below 10 were considered active. Activity score was based on GIPRCNT using the following formula: […]
Score is 0 for GIPRCNT values of 100 or above, 50 for GIPRCNT values of 0, and 100 for GIPRCNT values of -100.

SMILES | growth
CCN1C(=O)N(CC)C2C1NN=c1s/c(=C\c3ccc(C(F)(F)F)cc3)c(=O)n12 (stereo not given) | 6.9% (active)
c1ccc(CCNc2c3ccccc3nc3ccccc23)cc1 | 42.7%
O=C1Nc2c(C(=O)O)cccc2/C1=N/c1n[nH]c(=S)s1 | 90.9%
COC(=O)c1cc(Br)ccc1O | 105%
CN1CCN(C(=S)SCCCCOc2cc(=O)oc3ccccc23)CC1 | 103%
COc1ccc(-c2nn(-c3ccccc3)cc2/C=C/C(=O)NNC(=O)Nc2ccc(C)cc2)cc1 | 94.1%
Nc1nc(N)c(N=Nc2ccccc2)c(-c2ccccc2)n1 | 84.5%
Cn1cc(-c2csc(-c3cn(CCCN4CCOCC4)c4ccccc34)n2)c2cccnc21 | 83.6%
CCc1n(Cc2ccc3ccccc3n2)cc[n+]1Cc1ccc2ccccc2n1 | 46.6%
COc1ccc(Cn2cc(C(=O)N=Nc3c(O)[nH]c4c(C)cccc34)nn2)cc1 | 71.9%
COc1cccc(CCNc2ncnc3c2ncn3Cc2nnc3c4ccccc4c(Cl)nn23)c1 | 32.2%
C/C(=N\O)[C@@H]1CC[C@]2(CO)CC[C@]3(C)[C@H](CC[C@@H]4[C@@]5(C)CCCNC(C)(C)[C@@H]5CC[C@]43C)[C@@H]12 | 87%
COc1cccc(/C=N/NC(=O)c2ccccc2N2CCCC2)c1O | 48.5%
CO[C@H](C(=O)[C@@H](O)[C@@H](C)O)[C@@H]1Cc2cc3cc(O[C@H]4C[C@@H](O[C@H]5C[C@@H](O)[C@H](O)C(C)O5)[C@H](O)C(C)(O)O4)cc(O)c3c(O)c2C(=O)[C@H]1O[C@H]1C[C@@H](O[C@H]2C[C@@H](O[C@H]3C[C@@H](OC)[C@H](O)C(C)O3)[C@@H](O)C(C)O2)[C@H](O)C(C)O1 (stereo not given in full) | 34.2%
Cc1nc2ccccc2c(/C=C/c2ccccc2)c1C(=O)/C=C/c1ccccc1 | 22.5%
CS(=O)(=O)c1ccc(NC(=O)c2ccccc2)nc1 | 115%
O=C1c2cccc3cccc(c23)C(=O)N1C/C=C/c1ccc2c3c(cccc13)C(=O)N(CCO)C2=O | 87.8%
C/C(Cc1ccc(Cl)cc1)=C(\c1ccc(OCCCN(C)C)cc1)c1ccc(OC(=O)Cc2ccccc2)cc1 | 109%
C/C=C(\C)C(=O)N[C@H]1C(O)C[C@]2(C)C3CC[C@@]4(C)C(CC[C@@H]4C(C)N(C)C)C3CCC2C1O (stereo not given in full) | -14.1% (active)
Nc1c(C(=O)Nc2cccc(Cl)c2)sc2nc3c(cc12)CCCC3 | 78.6%

SMILES | growth
COc1ccccc1N(C(C)=O)C1=C(Cl)C(=O)c2ccccc2C1=O | 11.7%
CC1=C(C(=O)Nc2nc(-c3ccc(Cl)cc3)cs2)[C@H](c2ccc(O)cc2)NC(=O)N1 | 98.1%
O=C(Cc1ccccc1)Nc1cccc(N=Cc2ccccc2O)c1 | 107%
COc1ccc(-c2n[nH]c(=O)c3nc(NC(=S)Nc4ccc(Oc5ccccc5)cc4)sc23)cc1 | 88.9%
CCCCNc1nnc2n(Cc3ccccc3)c(=O)c3c4c(sc3n12)CCCC4 | 56.3%
CC(=O)Oc1ccc(OC(C)=O)c2ccccc12 | 105%
C=C1C(=O)O[C@H]2[C@H]1CC/C(COC(=O)/C=C/C(=O)OC/C1=C/CC[C@@]3(C)O[C@H]3[C@H]3OC(=O)C(=C)[C@@H]3CC1)=C\CC[C@@]1(C)O[C@@H]21 | 27.5%
CN1CCN(Cc2ccc(NC(=O)c3cncc(C#Cc4cnc(N)c5ncccc45)c3)cc2C(F)(F)F)CC1 | -87% (active)
CC1CCN(C(=S)SCC(=O)NC(=O)c2ccccc2)CC1 | 109%
CN(Cc1cc(Br)cc(Br)c1O)Cc1cc(Br)cc(Br)c1O | 37.3%
O=C1NC(=O)/C(=C/c2c(-c3ccccc3)nc3sc(COc4ccccc4)nn23)S1 | 96.1%
COc1cc(C(=O)n2nc(N3CCOCC3)c3cc(-n4cccc4)ccc32)cc(OC)c1OC | 52.7%
NC(=O)c1c(NC(=O)c2cccc(C(F)(F)F)c2)sc2c1CCC(=O)C2 | -54% (active)
Cc1nn(-c2cc(NC3CCC(O)CC3)c3c(=O)[nH]c(CCC(F)(F)F)cc3c2)c2c1C(=O)CC(C)(C)C2 (stereo not given) | 32.3%
C=C(c1ccc(OC)c(/C=C/C(=O)c2ccc3c(c2)OCO3)c1)c1cc(OC)c(OC)c(OC)c1 | 11.3%
Cc1ccc(S(=O)(=O)Oc2ccc3sc4cccc(NCCN(C)C)c4c(=O)c3c2)cc1 | -84.9% (active)
C=CC(=O)Nc1ccc(Oc2nccc(Nc3nnc(-c4ccc(C)cc4)s3)n2)cc1 | 57.5%
CC1(C)CC(=O)c2c(nn(-c3ccc(Br)cc3)c2-c2cn(-c3ccccc3)nc2-c2cccnc2)C1 | 98.6%
O=C1/C(=C\c2cccc3nccnc23)SC(=S)N1CCc1ccc(O)cc1 | 96.3%
CS(=O)(=O)Nc1cc(-c2ccc3ncc(C#N)c(Nc4ccc(F)c(Cl)c4)c3c2)cnc1Cl | 11.2%

Reference: PubChem BioAssay (NCI)
